Test results taken from PubChem BioAssay (NCATS).
Where “and” joins values, the source holds several entries; their conditions need not be identical. Equal entries are not always repeated. Results filed as inconclusive are left out. Calls of active or inactive are those of the source. Calls follow the shape of the dose curve; as a rule, active = well fitted curve in the direction sought with a large enough effect; inconclusive = small, poorly fitted or top-dose-only effect, or another doubt; inactive = no such curve, though single readings can be large; an effect the other way counts as inactive or inconclusive.

Legend:
[1] = test system: CRL-7250; test: Cytotoxic Profiling of Annotated Libraries Using Quantitative High-Throughput Screening (AID 1296008); settings: Five cell lines viability, CellTiter-Glo ATP luminescence, 48-72 h; max response: hits give low values; also: nearly all actives have a fitted effect of over 60% in size; as to max response: % is scaled to controls: 0 for no effect and ±100 for the full control effect
Method in brief: (§1)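 Compounds were pin-transferred onto cells and incubated 48 or 72 hr at 37 degree Celsius, 95% humidity. CellTiter-Glo was added, plates sat 10 min at room temperature, then ATP-coupled luminescence was imaged as the viability read-out.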

[2] = test system: HEK293; test: as above; settings: Five cell lines viability, CellTiter-Glo ATP luminescence, 48-72 h; max response: hits give low values
Method in brief: as §1

[3] = test system: HaCat; test: as above; settings: Five cell lines viability, CellTiter-Glo ATP luminescence, 48-72 h; max response: hits give low values
Method in brief: as §1

[4] = test system: KB-3-1; test: as above; settings: Five cell lines viability, CellTiter-Glo ATP luminescence, 48-72 h; max response: hits give low values
Method in brief: as §1

[5] = test system: NIH3T3; test: as above; settings: Five cell lines viability, CellTiter-Glo ATP luminescence, 48-72 h; max response: hits give low values
Method in brief: as §1

[6] = test system: MCC-26; test: qHTS assay to identify novel small-molecules to repurpose for Merkel cell carcinoma treatment (AID 1296009); settings: MCC and control cell lines, CellTiter-Glo viability, 72 h; series mostly up to 46 µM; also: nearly all actives have a fitted effect of over 60% in size
Method in brief: (§2)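 qHTS format: cells treated with library compounds in DMSO across 8 (NPC) or 11 (MIPE) concentrations. Readout after 72 hr at 37 degree celsius was CellTiter-Glo luminescence.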

[7] = test system: MKL-1; test: as above; settings: MCC and control cell lines, CellTiter-Glo viability, 72 h; series mostly up to 46 µM
Method in brief: as §2

[8] = test system: WaGa; test: as above; settings: MCC and control cell lines, CellTiter-Glo viability, 72 h; series mostly up to 46 µM
Method in brief: as §2

[9] = test system: C33A; test: Primary qHTS to identify gynecologic anti-cancer compounds using libraries of approved drugs and bioactive compounds (AID 1345084); settings: Gynecologic cancer cell panel viability, ATPlite luminescence, 48 h; series mostly up to 57.5 µM; also: nearly all actives have a fitted effect of over 55% in size
Method in brief: (§3)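 Cells, 1,000 per well, plated 16 h, then exposed 48 h at 37 C to compounds. Viability by ATPlite luminescence after 15 min at room temperature.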

[10] = test system: CAOV3; test: as above; settings: Gynecologic cancer cell panel viability, ATPlite luminescence, 48 h; series mostly up to 57.5 µM
Method in brief: as §3

[11] = test system: Es-2; test: as above; settings: Gynecologic cancer cell panel viability, ATPlite luminescence, 48 h; series mostly up to 57.5 µM
Method in brief: as §3

[12] = test system: W2; test: qHTS profiling for inhibitors of Plasmodium falciparum proliferation (AID 504749); also: nearly all actives have a fitted effect of over 60% in size; settings: P. falciparum in erythrocytes, SYBR Green DNA, 72 h; series mostly up to 28.7 µM
Method in brief: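 Parasite proliferation within erythrocytes, 72 h exposure. Endpoint: SYBR Green I fluorescence after overnight lysis at room temperature. Controls: 0.29 uM artemisinin, DMSO.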

[13] = test system: HEK293T; test: qHTS assay to identify novel small-molecules to repurpose for Merkel cell carcinoma treatment (AID 1296009); settings: MCC and control cell lines, CellTiter-Glo viability, 72 h; at 44.8 µM (top of the series) unless noted; also: nearly all actives have a fitted effect of over 60% in size
Method in brief: as §2

[14] = test system: MCC-13; test: as above; settings: MCC and control cell lines, CellTiter-Glo viability, 72 h; series mostly up to 46 µM
Method in brief: as §2

[15] = test system: MKL-2; test: as above; settings: MCC and control cell lines, CellTiter-Glo viability, 72 h; series mostly up to 46 µM
Method in brief: as §2

[16] = test system: UISO; test: as above; settings: MCC and control cell lines, CellTiter-Glo viability, 72 h; series mostly up to 46 µM
Method in brief: as §2

[17] = test system: CASKI; test: Primary qHTS to identify gynecologic anti-cancer compounds using libraries of approved drugs and bioactive compounds (AID 1345084); settings: Gynecologic cancer cell panel viability, ATPlite luminescence, 48 h; series mostly up to 57.5 µM; also: nearly all actives have a fitted effect of over 55% in size
Method in brief: as §3

[18] = test system: HeLa; test: as above; settings: Gynecologic cancer cell panel viability, ATPlite luminescence, 48 h; series mostly up to 57.5 µM
Method in brief: as §3

[19] = test system: NIH3T3; test: qHTS assay to identify novel small-molecules to repurpose for Merkel cell carcinoma treatment (AID 1296009); settings: MCC and control cell lines, CellTiter-Glo viability, 72 h; at 44.8 µM (top of the series) unless noted; also: nearly all actives have a fitted effect of over 60% in size
Method in brief: as §2

[20] = test system: HACAT; test: as above; settings: MCC and control cell lines, CellTiter-Glo viability, 72 h; at 44.8 µM (top of the series) unless noted
Method in brief: as §2
Potency is read from the fitted curve at half-maximal effect.

Cc1ccc2nc(N)[nH]c(=O)c2c1Sc1ccncc1
active: Potency [2] 8.2 µM | Potency [3] 1.33 µM and 2.59 µM | Potency [5] 2.37 µM and 6.51 µM | Potency [8] 3.35 µM
inactive: max response [1] -27% and -23.5% | max response [4] -5.1% | Potency [6] | Potency [7] | Potency [9] | Potency [10] | Potency [11]

O=c1cc(CO)occ1O
inactive: Potency [12] | max response [1] -3.51% | outcome [2] | max response [3] 2.79% | max response [4] 1.74% and -12.5% | max response [5] -2.71% | outcome [13] | Potency [14] | Potency [7] | Potency [15] | Potency [16] | Potency [8] | Potency [9] | Potency [10] | Potency [17] | Potency [11] | Potency [18]

O=C(O)c1ccccc1O
inactive: Potency [12] | max response [1] 0.122% | outcome [2] | max response [3] 2.15% | max response [4] 7.74% and -13.4% | outcome [5] | outcome [13] | Potency [14] | Potency [6] | Potency [7] | Potency [15] | outcome [19] | Potency [16] | Potency [8] | Potency [9] | Potency [10] | Potency [17] | Potency [11] | Potency [18]

CCCn1cnc2c1c(=O)n(CCCCC(C)=O)c(=O)n2C
active: Potency [12] 15.1 µM
inactive: max response [1] -5.12% | max response [2] -11.1% | max response [3] -0.92% | max response [4] 4.64% | max response [5] -3.42% | Potency [14] | Potency [6] | Potency [7] | Potency [15] | Potency [16] | Potency [8] | Potency [9] | Potency [10] | Potency [17] | Potency [11] | Potency [18]

CC(C)(C)C(=O)NCCCC(=O)O
inactive: Potency [12] | max response [1] -4.98% | outcome [2] | max response [3] 4.53% | max response [4] -0.595% | outcome [5] | outcome [13] | Potency [14] | Potency [6] | Potency [7] | Potency [15] | outcome [19] | Potency [16] | Potency [8] | Potency [9] | Potency [17] | Potency [11] | Potency [18]

c1ccc2c(CC3=NCCN3)cccc2c1
inactive: max response [1] -1.39% | outcome [2] | max response [3] -1.06% | max response [4] -1.96% and -17.3% and -10.3% | max response [5] 1.32% | outcome [13] | Potency [14] | Potency [6] | Potency [7] | Potency [15] | Potency [16] | Potency [8] | Potency [9] | Potency [10] | Potency [17] | Potency [11] | Potency [18]

C[C@]12C[C@H](O)[C@H]3[C@@H](CCC4=CC(=O)CC[C@@]43C)[C@@H]1CC[C@@H]2C(=O)CO
inactive: Potency [12] | max response [1] 3.36% | outcome [2] | max response [3] 1.38% | outcome [13] | Potency [14] | Potency [6] | Potency [7] | Potency [15] | Potency [16] | Potency [8] | Potency [9] | Potency [10] | Potency [17] | Potency [11]
active: Potency [18] 20 µM

Nc1ncnc2c1ncn2[C@@H]1O[C@H](CO)[C@@H](O)[C@H]1O
inactive: Potency [12] | outcome [1] | max response [2] 1.55% | outcome [3] | max response [4] 15.4% | outcome [20] | Potency [14] | Potency [6] | Potency [7] | Potency [16] | Potency [9] | Potency [10] | Potency [17] | Potency [11] | Potency [18]

CCn1cc(C(=O)O)c(=O)c2cnc(N3CCNCC3)nc21
inactive: Potency [12] | max response [1] -6.3% | outcome [2] | max response [3] -4.47% | max response [4] -0.342% | outcome [5] | outcome [13] | Potency [14] | Potency [7] | Potency [15] | outcome [19] | Potency [16] | Potency [8] | Potency [9] | Potency [10] | Potency [17] | Potency [11] | Potency [18]

CCOC(=O)c1ccc(O)cc1
inactive: Potency [12] | max response [1] -1.17% | outcome [2] | max response [3] -1.41% | max response [4] -4.79% | outcome [5] | outcome [13] | Potency [14] | Potency [6] | Potency [7] | Potency [15] | outcome [19] | Potency [16] | Potency [8] | Potency [9] | Potency [10] | Potency [17] | Potency [11] | Potency [18]

COc1ccc2c(c1)C(=O)N(CCc1ccc(S(=O)(=O)NC(=O)NC3CCCCC3)cc1)C(=O)C2(C)C
inactive: Potency [12] | max response [1] 2.02% and -12.3% | max response [2] -11% | max response [3] 4.11% | max response [4] 7.8% and -5.8% | max response [5] -19.1% and -11.5% | Potency [14] | Potency [7] | Potency [15] | Potency [16] | Potency [8] | Potency [9] | Potency [10] | Potency [17] | Potency [11] | Potency [18]

CN(C)CC[C@@H](c1ccc(Cl)cc1)c1ccccn1
inactive: max response [1] 4.72% | max response [2] -2.7% | max response [3] 0.999% | max response [4] -22.8% | outcome [5] | Potency [14] | Potency [6] | Potency [7] | Potency [15] | outcome [19] | Potency [16] | Potency [8] | Potency [9] | Potency [10] | Potency [17] | Potency [11] | Potency [18]

NCC(=O)CCC(=O)O
inactive: max response [1] -2.12% | outcome [2] | max response [3] -9.5% | max response [4] 1.71% | outcome [5] | outcome [13] | Potency [14] | Potency [6] | Potency [7] | Potency [15] | outcome [19] | Potency [16] | Potency [8] | Potency [9] | Potency [17] | Potency [11] | Potency [18]

CC[N+](CC)(CC)CCOc1ccc(/C=C/c2ccccc2)cc1
active: Potency [1] 1.06 µM | Potency [2] 4.73 µM | Potency [3] 8.41 µM | Potency [7] 2.99 µM | Potency [15] 1.68 µM | Potency [16] 1.19 µM | Potency [8] 1.88 µM | Potency [9] 14.1 µM | Potency [10] 10 µM
inactive: max response [4] -18.6% and -29.7% | max response [5] -21.5% | Potency [14] | Potency [6]
